The text below walks through data of PMC5540273 (PLoS ONE, 2017).

Where two headings read alike, the source gives them in different places.

One assay relates to DAPK2. The conditions noted are these: concentration: 1 μM, replicates: in singlicate; n = 1.
In another assay the test system is DAPK3. The conditions noted are these: concentration: 1 μM, replicates: in singlicate; n = 1.
A further assay relates to T1, DCAMKL1.
T1 construct: gene DCLK1
The conditions noted are these: concentration: 1 μM, replicates: in singlicate; n = 1.

The subject of the next assay is T2, DCAMKL2.
T2 construct: gene DCLK2
The conditions noted are these: concentration: 1 μM, replicates: in singlicate; n = 1.

In the next assay the test system is T3, DCAMKL3.
T3 construct: gene DCLK3
Conditions: concentration: 1 μM, replicates: in singlicate; n = 1.

For another assay, the system named is DDR1. Conditions: concentration: 1 μM, replicates: in singlicate; n = 1.
Another assay has as its system DDR2. Conditions: concentration: 1 μM, replicates: in singlicate; n = 1.
For a further assay, the system named is T4, DLK.
T4 construct: gene MAP3K12
The conditions noted are these: concentration: 1 μM, replicates: in singlicate; n = 1.

The next assay deals with T5, DMPK2.
T5 construct: gene CDC42BPG
Conditions: concentration: 1 μM, replicates: in singlicate; n = 1.

The subject of the next assay is DMPK. Conditions: concentration: 1 μM, replicates: in singlicate; n = 1.
A further assay relates to T6, DRAK1.
T6 construct: gene STK17A
Conditions: n = 1.

Another assay relates to T7, DRAK2.
T7 construct: gene STK17B
The conditions noted are these: n = 1.

Another assay concerns DYRK1A. Conditions: concentration: 1 μM, replicates: in singlicate; n = 1.
For a further assay, the system named is DYRK1B. Conditions: concentration: 1 μM, replicates: in singlicate; n = 1.
In another assay the test system is DYRK2. The conditions noted are these: concentration: 1 μM, replicates: in singlicate; n = 1.
The subject of a further assay is EGFR. The conditions noted are these: concentration: 1 μM, replicates: in singlicate; n = 1.
In a further assay the test system is EIF2AK1. Conditions: concentration: 1 μM, replicates: in singlicate; n = 1.
The subject of a further assay is EPHA1. Conditions: concentration: 1 μM, replicates: in singlicate; n = 1.
A further assay relates to EPHA2. The conditions noted are these: concentration: 1 μM, replicates: in singlicate; n = 1.
For another assay, the system named is EPHA3. The conditions noted are these: concentration: 1 μM, replicates: in singlicate; n = 1.
Where [1] appears, read: concentration: 1 μM, replicates: in singlicate.
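Note: KINOMEscan kinase panel screen.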

Turning to `O=C(O)COc1ncnc2cc(-c3ccc4[nH]ncc4c3)sc12`, the “%Inh” value with DAPK2 was 0%; in the assay on DAPK3 it was 5%; in the assay with DCAMKL1, 0%; with DCAMKL2 it was 2%; in the assay with DCAMKL3 it was 8%; in the assay with DDR1, 0%. Besides, the “%Inh” value came to 7% with DDR2; 34% with DLK; 3% with DMPK2; 13% in the assay on DMPK; 83% in the assay on DRAK1 (1 µM); 99.3% in the assay on DRAK2 (1 µM). The “%Inh” value came to 67% with DYRK1A; 41% with DYRK1B; 66% in the assay with DYRK2; 0% with EGFR; 0% in the assay with EIF2AK1; 15% in the assay with EPHA1. Besides, the “%Inh” value with EPHA2 and in the assay with EPHA3 was 10% each time.
Take `O=C(Nc1ccccc1)Nc1cccc(Oc2ccc3nccn3n2)c1`: the “%Inh” value with DAPK2 worked out at 0%; with DAPK3, 0%; in the assay on DCAMKL1 it was 0%; with DCAMKL2, 0%; in the assay on DCAMKL3, 69%; with DDR1 it was 97.8%. The “%Inh” value with DDR2 was 1%; in the assay on DLK, 0%; in the assay with DMPK2 it was 0%; in the assay with DMPK it was 4%; in the assay with DRAK1 (setting [1]), 0%; in the assay with DRAK2 (setting [1]), 1%. In addition, the “%Inh” value in the assay on DYRK1A is on record as 0%; in the assay with DYRK1B, 45%; with DYRK2, 0%; with EGFR it was 33%; with EIF2AK1, 0%; in the assay with EPHA1 it was 14%. Moreover, the figures for the “%Inh” value in the assay on EPHA2 and with EPHA3 were 30% and 34%, respectively.
In the case of `Cc1cc(-c2ccc3c(c2)CC[C@@H](N[C@@H](C)c2ccccc2)C3)cnc1N.Cl` [GW412617], the “%Inh” value stood at 0% in the assay on DAPK2; 0% in the assay on DAPK3; 0% with DCAMKL1; 0% in the assay on DCAMKL2; 0% in the assay with DCAMKL3; 14% in the assay on DDR1. The “%Inh” value with DDR2 came out at 25%; in the assay with DLK it was 87%; in the assay with DMPK2 it was 4%; in the assay with DMPK it was 6%; with DRAK1 (setting [1]), 0%; in the assay on DRAK2 (setting [1]), 11%. Further, the “%Inh” value with DYRK1A was found to be 19%; in the assay on DYRK1B it was 17%; in the assay on DYRK2, 0%; in the assay on EGFR, 31%; with EIF2AK1, 0%; with EPHA1, 14%. Further, the entries for the “%Inh” value in the assay on EPHA2 and in the assay with EPHA3 were 14% and 0%, respectively.
Consider `COc1ccccc1-c1ccc2c(NC(=O)C3CC3)n[nH]c2n1` [SB-711239], for which the “%Inh” value in the assay with DAPK2 turned out to be 11%; in the assay on DAPK3, 3%; with DCAMKL1, 0%; with DCAMKL2 it was 3%; with DCAMKL3, 0%; in the assay with DDR1 it was 10%. Moreover, the “%Inh” value with DDR2 is listed as 22%; in the assay with DLK it was 5%; in the assay on DMPK2 it was 0%; with DMPK, 1%; with DRAK1 (setting [1]), 5%; with DRAK2 (setting [1]) it was 0%. The “%Inh” value was 12% in the assay on DYRK1A; 16% in the assay on DYRK1B; 2% with DYRK2; 2% with EGFR; 0% with EIF2AK1; 0% with EPHA1. The results for the “%Inh” value in the assay with EPHA2 and in the assay on EPHA3 were 18% and 0%, respectively.
